Results taken from PubChem BioAssay AID687036 (The Scripps Research Institute Molecular Screening Center, 2013).
The whole screen tested about 3,300 compounds, of which about 1,400 (42%) were called active. The set was probably picked from earlier hits. The list is a sample of the results. A number with no mark means an inactive call.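 How the source made its calls: active means mean inhibition across replicates above the hit cutoff derived for the earlier primary screen (cut at about 22% in these data); inactive means the rest.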

target: Protein arginine N-methyltransferase 1 (Homo sapiens) (UniProt Q99873); experiment: PRMT1 methyltransferase inhibitors, confirmation, biochemical, fluorescence polarization, triplicate (AID 687036); settings: recombinant His-PRMT1, activity-based probe fluorescence polarization; at 2.79 µM; hits give high values
Sequence (Q99873 whole entry, looked up): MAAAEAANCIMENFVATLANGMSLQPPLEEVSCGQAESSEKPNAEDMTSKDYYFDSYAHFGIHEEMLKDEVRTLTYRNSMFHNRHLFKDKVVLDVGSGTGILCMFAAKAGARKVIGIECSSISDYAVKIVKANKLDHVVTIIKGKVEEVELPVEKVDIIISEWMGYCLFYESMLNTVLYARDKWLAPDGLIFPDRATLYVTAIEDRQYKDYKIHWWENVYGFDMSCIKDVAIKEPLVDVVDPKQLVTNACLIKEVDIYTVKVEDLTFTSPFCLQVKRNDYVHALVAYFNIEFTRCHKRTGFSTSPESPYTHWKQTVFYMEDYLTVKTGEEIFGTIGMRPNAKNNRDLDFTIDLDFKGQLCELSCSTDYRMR

| SMILES | inhibition |
| --- | --- |
| COc1ccccc1NC(=O)/C=C/C(N)=O | 55.8% (active) |
| COc1ccc(Nc2nc(-c3cccnc3)nc3ccccc23)cn1 | 11.2% |
| N#Cc1c(N2CCCCC2)nc(N)c2c(N)nc(SCC(=O)O)cc12 | 56.5% (active) |
| Cc1cccc(NC(=O)c2nc(S(=O)(=O)Cc3ccccc3)ncc2Cl)c1 | 16.1% |
| COc1cc(C(=S)NC2CCCCC2)ccc1O | 5.36% |
| COc1ccc(N/N=C2/CCCCC2=O)cc1 | 0.52% |
| OCCn1c(-c2ccccc2)csc1=Nc1ccccc1 | -0.19% |
| Cc1cccc(N2CCN(C(=O)/C=C/c3ccco3)CC2)c1C | 7.17% |
| CN(C)C(=O)N=NC(=O)N(C)C | 15.4% |
| CC(=O)N1CC(C)c2scc(C)[n+]2-c2ccccc21 (stereo unspecified) | 50.9% (active) |
| OCCN1CCN(C(=S)c2ccc(-c3ccccc3)cc2)CC1 | 61.8% (active) |
| Cc1ccnc(-n2sc3ccccc3c2=O)n1 | 89.8% (active) |
| N#CC1=C(N)Oc2c(sc3ccccc23)C1c1ccco1 (stereo unspecified) | 28.5% (active) |
| CCC(c1nnnn1Cc1ccco1)N(Cc1cc2cc(OC)ccc2[nH]c1=O)C1CCCCC1 (stereo unspecified) | 18% |
| COc1ccnc(NC(=S)N2CCN(c3ncc(C(F)(F)F)cc3Cl)CC2)c1 | 4.89% |
| COc1ccccc1-n1c(SCC(=O)Nc2ccc(Cl)cc2)nc(O)c(Cc2ccccc2)c1=O | 18.7% |
| O=S(=O)(c1ccc(Sc2nnc3ccccn23)nc1)N1CCOCC1 | -3.1% |
| Cc1ccc(-c2nn(-c3ccccc3)cc2CN(Cc2ccccc2)C(=O)CCC(=O)O)o1 | 21.8% (active) |
| Cc1ccc(-n2nc(-c3ccco3)cc2C(=O)NCc2cccnc2)cc1 | 19.5% |
| Cc1nnc(SCC2=C(C(=O)O)N3C(=O)C(NC(=O)Cn4nc(C)c(Cl)c4C)C3SC2)s1 (stereo unspecified) | 6.51% |
| Cc1nc2ccc(S(=O)(=O)NCC(=O)O)cc2s1 | 22.9% (active) |

| SMILES | inhibition |
| --- | --- |
| Brc1ccccc1C1Nc2cccc3cccc(c23)N1 | 29.4% (active) |
| Cc1ccc(OS(=O)(=O)c2ccc(-c3csc(C)n3)s2)c(C)c1 | 8.35% |
| Cc1cccc(NC(=O)c2sc3nc(N4CCOCC4)c4c(c3c2N)CCCC4)c1 | 10.1% |
| Cc1sc2nc(SCC(=O)c3ccc(O)c(O)c3)n(Cc3ccco3)c(=O)c2c1C | 2.72% |
| Cc1cc2c(c(=O)n1Cc1ccco1)C(c1ccccc1)C(C#N)=C(N)O2 (stereo unspecified) | 6.2% |
| COc1cccc(NC(=O)CSc2nccn(-c3ccc4c(c3)OCCO4)c2=O)c1 | 26.1% (active) |
| COc1ccccc1-n1c(-c2cc(-c3ccco3)[nH]n2)n[nH]c1=S | 2.25% |
| Cc1ccc(-c2ccc(/C=C(\C#N)C(N)=S)o2)c([N+](=O)[O-])c1 | 3.06% |
| Cc1cc(NC(=O)C(C)SCC(=O)Nc2cccc(S(=O)(=O)N3CCCCCC3)c2)no1 (stereo unspecified) | -0.11% |
| O=C1C=CC(=O)N1c1ccc(N2CCCCC2)cc1 | 82.8% (active) |
| Cc1ccccc1-n1c(SCC(=O)Nc2cccc3ccccc23)nc(O)cc1=O | 2.26% |
| COc1ccc(N2C(=O)CC(Sc3n[nH]c(-c4ccc(C)cc4)n3)C2=O)cc1 (stereo unspecified) | 59% (active) |
| COc1ccccc1C(=O)NN1C(=O)C2C3C=CC(O3)C2C1=O (stereo unspecified) | 8.23% |
| Cc1cc(C)c(S(=O)(=O)NN=C2c3ccccc3[C@H]3Cc4csc[n+]4[C@@H]23)c(C)c1 | 13.2% |
| Cc1nc2sc(C(c3ccco3)N3CCOCC3)c(O)n2n1 (stereo unspecified) | 7.49% |
| COc1ccc(N2C(=O)CC(N3CCC(C(N)=O)CC3)C2=O)cc1 (stereo unspecified) | 9.59% |
| c1ccc(C(=NNc2nc3ccccc3s2)c2ccccn2)cc1 | 22.1% (active) |
| Cc1cc2nc3c(=O)[nH]c(=O)nc-3n(C[C@H](O)[C@H](O)[C@H](O)CO)c2cc1C | 146% (active) |
| Cc1cccc(C)c1NC(=O)C(Cl)C(=O)c1ccccc1 (stereo unspecified) | 30% (active) |
| CC(C(=O)Nc1ccc(O)c(C(=O)O)c1)N1C(=O)/C(=C/c2cccs2)SC1=S (stereo unspecified) | 12% |
| CC(=O)NC1=NC(=O)CS1 | 15.3% |

| SMILES | inhibition |
| --- | --- |
| O=S(=O)(O)c1cc2onnc2c2ccccc12 | 53.5% (active) |
| CCOC(=O)N1C(=O)C[C@](Sc2ccc(C)cc2)(C(=O)OC)[C@H]1c1ccccc1 | 60.5% (active) |
| CO/N=C(\C(=O)N[C@@H]1C(=O)N2C(C(=O)O)=C(COC(C)=O)CS[C@H]12)c1csc(N)n1 (stereo in doubt) | 11.4% |
| CC(=NNC(=S)N1CCCCCC1)c1ccccn1 | 5.21% |
| Clc1cccc(-c2nc3nc4ccccc4nc3n2Cc2ccco2)c1 | 19.7% |
| CSc1c(SCc2ccccc2)cnn(Cc2ccccc2)c1=O | 18.4% |
| COc1cc(C2CC(=O)N3CN(Cc4ccccc4)CSC3=C2C#N)ccc1OCc1ccccc1 (stereo unspecified) | 12.4% |
| O=C(c1ccc[nH]c1=S)N1CCN(S(=O)(=O)c2ccc(Br)cc2Cl)CC1 | 11.5% |
| CN(CCOc1ccccc1)C(=O)c1cc(-c2ccco2)nc2ccccc12 | 10.7% |
| CC(=O)Nc1cc(-c2ccccc2N(C)C)cn2c(-c3ccc(F)c(Cl)c3)cnc12 | 1.55% |
| COc1ccc(N=C2C=CC(=O)O2)cc1 | 83.2% (active) |
| COC(=O)c1ccc(NCc2cc(O)ccc2O)cc1 | 22.6% (active) |
| O=C(Cc1ccc(-c2ccccc2)cc1)NC(c1ccccc1)c1ccccc1 | 3.32% |
| CCN(CC)S(=O)(=O)c1cccc(-c2n[nH]c(=S)n2/N=C/c2ccc(C(=O)OC)cc2)c1 | 65.6% (active) |
| C=CCn1c(=S)[nH]c2scc(-c3ccco3)c2c1=O | 56.8% (active) |
| O=C(O)CCn1c(O)c(C=C2N=c3ccccc3=N2)sc1=S | -5.43% |
| CCCCOC(=O)CNc1nnc(SCC(=O)OCC)[nH]c1=O | 72.3% (active) |
| CCc1n[nH]c(=S)n1/N=C/c1c[nH]c2ccc(Br)cc12 | 18% |
| NS(=O)(=O)c1ccc(NC(=O)COC(=O)c2c3c(nc4ccccc24)/C(=C\c2ccc4c(c2)OCO4)CCC3)cc1 | 0.89% |
